The first experiment concerns the target PUM1 PUF domain R3-GRT (Homo sapiens, UniProt Q14671 828-1176, C935G;Q939T). As to the kind of experiment: yeast three-hybrid, YBZ-1, SC-Leu-His + 0.5 mM 3-AT, 4 days. The settings on record: tags: N-Gal4 AD-HA kept; label: inside an RPR1-promoter hybrid RNA with tandem MS2 sites; ssRNA. Put shortly: (§1)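 The interaction score is the log change in how often each variant appears, from input to selection. Frequencies came from PCR-amplified, Illumina-sequenced repeat regions of Pumilio-1 PUF domain libraries grown in strain YBZ-1 (LexA–MS2 coat fusion, HIS3 reporter) alongside matching RNA elements. Input plates were SC-Leu and selection plates were SC-Leu-His + 0.5 mM 3-AT, each for four days, and the log2 calculation used a pseudocount of 1 where a variant was absent.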
Turning to “GGCUAGAACUAGUGGAUCCCCCGGCGCCCGGCGGCUCGAGCCCGGGUAAGUGUAAUUAGUCUGCAUGCCGCCGGGCGCCAUGCCUGCAGGUCGACUCUAGAAAACAUG”, the binding signal is 1.63 log2 enrichment (interaction score).

In the case of “GGCUAGAACUAGUGGAUCCCCCGGCGCCCGGCGGCUCGAGCCCGGGUAAGUGUAAAUAGUCUGCAUGCCGCCGGGCGCCAUGCCUGCAGGUCGACUCUAGAAAACAUG”, the binding signal was 2.82 log2 enrichment (interaction score).

For “GGCUAGAACUAGUGGAUCCCCCGGCGCCCGGCGGCUCGAGCCCGGGUAAGUGUAAGUAGUCUGCAUGCCGCCGGGCGCCAUGCCUGCAGGUCGACUCUAGAAAACAUG”, the binding signal is 1.58 log2 enrichment (interaction score).

A further experiment concerns the target PUM1 PUF domain R5-GRG (Homo sapiens, UniProt Q14671 828-1176, C1007G;Q1011G). The experiment is described as above. The conditions noted are these: tags: N-Gal4 AD-HA kept; label: inside an RPR1-promoter hybrid RNA with tandem MS2 sites; ssRNA. Put shortly: as §1
Turning to “GGCUAGAACUAGUGGAUCCCCCGGCGCCCGGCGGCUCGAGCCCGGGUAAGUGUUAAUAGUCUGCAUGCCGCCGGGCGCCAUGCCUGCAGGUCGACUCUAGAAAACAUG”, the binding signal was 3.72 log2 enrichment (interaction score).

Take “GGCUAGAACUAGUGGAUCCCCCGGCGCCCGGCGGCUCGAGCCCGGGUAAGUGUGAAUAGUCUGCAUGCCGCCGGGCGCCAUGCCUGCAGGUCGACUCUAGAAAACAUG”: the binding signal is 3.07 log2 enrichment (interaction score).

Take “GGCUAGAACUAGUGGAUCCCCCGGCGCCCGGCGGCUCGAGCCCGGGUAAGUGUAAAUAGUCUGCAUGCCGCCGGGCGCCAUGCCUGCAGGUCGACUCUAGAAAACAUG”: the binding signal is 3.08 log2 enrichment (interaction score).

As to “GGCUAGAACUAGUGGAUCCCCCGGCGCCCGGCGGCUCGAGCCCGGGUAAGUGUCAAUAGUCUGCAUGCCGCCGGGCGCCAUGCCUGCAGGUCGACUCUAGAAAACAUG”, the binding signal is 0.84 log2 enrichment (interaction score).

In a further experiment the target is PUM1 PUF domain R3-YWG (Homo sapiens, UniProt Q14671 828-1176, C935Y;R936W;Q939G). The description is as above. The conditions noted are these: tags: N-Gal4 AD-HA kept; label: inside an RPR1-promoter hybrid RNA with tandem MS2 sites; ssRNA. In outline:
as §1
“GGCUAGAACUAGUGGAUCCCCCGGCGCCCGGCGGCUCGAGCCCGGGUAAGUGUAAUUAGUCUGCAUGCCGCCGGGCGCCAUGCCUGCAGGUCGACUCUAGAAAACAUG”: the binding signal is 4.54 log2 enrichment (interaction score).

For “GGCUAGAACUAGUGGAUCCCCCGGCGCCCGGCGGCUCGAGCCCGGGUAAGUGUAAAUAGUCUGCAUGCCGCCGGGCGCCAUGCCUGCAGGUCGACUCUAGAAAACAUG”, the binding signal was 4.94 log2 enrichment (interaction score).

For “GGCUAGAACUAGUGGAUCCCCCGGCGCCCGGCGGCUCGAGCCCGGGUAAGUGUAAGUAGUCUGCAUGCCGCCGGGCGCCAUGCCUGCAGGUCGACUCUAGAAAACAUG”, the binding signal is 6.77 log2 enrichment (interaction score).

The record behind these values is publication PMC8384837, “Expanding the binding specificity for RNA recognition by a PUF domain”.
